PubChem BioAssay AID1565 (Sanford-Burnham Center for Chemical Genomics, 2009)
Out of some 290,000 compounds screened, about 3,200 (1.1%) were called active. This is one part of a sample in which actives are shown more often than they occur. Values without a mark were called inactive. Cut-off read from the data, not from the text of the source: active = inhibition above about 60%; inactive = the rest.

Each molecule was assayed against Phosphoethanolamine/phosphocholine phosphatase (Homo sapiens) (UniProt Q8TCT1) (assay: PubChem AID 1565). Details: recombinant PHOSPHO1, absorbance phosphatase assay; at 13.3 µM; stronger effect = higher value.
Sequence of Phosphoethanolamine/phosphocholine phosphatase (Homo sapiens) (Q8TCT1 whole entry, looked up): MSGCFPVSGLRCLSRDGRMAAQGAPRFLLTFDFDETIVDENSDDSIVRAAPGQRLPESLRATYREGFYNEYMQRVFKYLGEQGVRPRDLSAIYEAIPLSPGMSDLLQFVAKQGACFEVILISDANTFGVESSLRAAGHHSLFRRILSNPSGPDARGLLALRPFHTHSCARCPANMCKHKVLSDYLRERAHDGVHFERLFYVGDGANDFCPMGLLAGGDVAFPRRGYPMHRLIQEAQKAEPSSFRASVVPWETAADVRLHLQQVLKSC

SMILES | inhibition
COc1cc(CN2CCC(n3nccc3NC(=O)CCCc3ccccc3)CC2)ccc1O | -5%
CCOc1ccc(OCc2ccc(C(=O)N(C)c3ccccc3)o2)cc1 | 18.7%
O=c1[nH]c2ccc(S(=O)(=O)N3CCCC3)cc2[nH]1 | 39.1%
CC(=O)Nc1ccc(NC(=O)c2sc3nc4c(c(-c5ccc(C)cc5)c3c2N)CCC4)cc1 | 14.1%
OC(CNCCc1ccc(Cl)cc1Cl)COc1ccccc1 (configuration not stated) | 46.3%
O=S1(=O)CCOC[C@H](CC2CCCCC2)N1Cc1ccc(F)cc1 | 4%
Cc1c(CCC(=O)N[C@@H](CC(C)C)C(=O)O)c(=O)oc2c(C)c3oc4c(c3cc12)CCCC4 | 31.6%
C/C(=N\N(C)C)c1ccc(OCCOc2ccc([N+](=O)[O-])cc2)cc1 | 23.7%
COc1ccc(-n2cnnc2SCC(=O)Nc2cccc([N+](=O)[O-])c2)cc1 | -3.1%
Cc1ccc(S(=O)(=O)C(C#N)c2nc3ccccc3nc2N2CCCC2)cc1C (configuration not stated) | 95.8% (active)
COc1ccc(-c2nnc(NC(=O)CS(=O)(=O)c3ccc(Cl)cc3)o2)c(OC)c1 | 46.9%
COc1ccc(C(=O)CSc2nnc(COc3ccccc3)n2Cc2ccco2)cc1 | 91.7% (active)
Cc1cccc(C)c1OCCN1CCOCC1 | 24.1%
CC1(C)Oc2ccc3ccc(=O)oc3c2/C(=N/O)C1=O | 50.4%
Cc1cc(Cl)c2oc(C(=O)N(C)C(C)c3ccccn3)c(C)c2c1 (configuration not stated) | 18.5%
CC(=O)OC(COc1ccc(F)cc1)Cn1cnc2ccccc21 (configuration not stated) | 43.9%
CC(=O)NCC(=O)N1CCC(n2nccc2NC(=O)CCCc2ccccc2)CC1 | 65.8% (active)
COc1ccc(CNC(=O)C(C)n2nc(C)c3c(C)n(-c4ccccc4)nc3c2=O)c(OC)c1 (configuration not stated) | 64.7% (active)
COc1cccc(NC(=O)c2nn(C34CC5CC(CC(C5)C3)C4)cc2[N+](=O)[O-])c1 | 6.2%
O=C(NCc1cccnc1)C12CC3CC(CC(C3)C1)C2 | 32.6%
Cc1cc(S(=O)(=O)NCc2ccccn2)c(Cl)cc1Cl | 29.5%
COc1ccc(OC)c(NC(=O)Cc2cccs2)c1 | 3.8%
CCN1CCN(C(c2cccnc2)c2cc(Cl)c3cccnc3c2O)CC1 (configuration not stated) | 98.8% (active)
CCOC(=O)Cc1csc(SCc2cc(=O)oc3cc(O)ccc23)n1 | -13.2%
Cn1c(-c2ccc(F)cc2)cnc1SCC(=O)NCc1ccco1 | 65.2% (active)

SMILES | inhibition
COc1cccc(C(=O)N/N=C(\C)c2cccc(NC(=O)c3ccc(F)cc3)c2)c1OC | 65.8% (active)
Cc1cc(NC(=O)Nc2c[nH]c(=O)[nH]c2=O)ccc1Br | 32.6%
Cc1nnc(SCC(=O)NNC(=O)c2ccc(Cl)cc2)n1CC1CCCO1 (configuration not stated) | 14.8%
Cc1cc(NC(=O)CSc2nc3cc(Cl)ccc3c(=O)n2Cc2ccco2)no1 | 12.3%
COc1ccc(C(=O)OCC(=O)NCCCc2ccccc2)cc1OC | 17.9%
COc1ccc(N(C)C(=O)C2CCN(S(=O)(=O)c3cccc4nsnc34)CC2)cc1 | 6.8%
CCn1cc(CN2CCC(n3nccc3NC(=O)CCCc3ccccc3)CC2)c(C)n1 | 29%
Cc1ccc2nc(N3C(=O)C(O)=C(C(=O)c4ccco4)C3c3cccc(O)c3)sc2c1 (configuration not stated) | 40.5%
Cc1c(NC(=O)c2coc(=O)c(Br)c2)c(=O)n(-c2ccccc2)n1C | -69.6%
COc1cc(C(=O)OC2CCOC2=O)c([N+](=O)[O-])cc1OC (configuration not stated) | 32.3%
O=C(COc1ccc(Cl)cc1Cl)NCCCNC(=O)c1cnccn1 | 44.9%
Cc1cccc(NC(=O)c2cccc(C(=O)Nc3cccc(C)c3C)n2)c1C | 14.9%
CCOC(=O)CSc1nnc(-c2ccco2)n1C | -19.7%
CCN(CC)C(=O)c1sc2nc(-c3ccccc3)ccc2c1N | 21.4%
Clc1cccc(N=C2NN=C(c3ccc4c(c3)OCCO4)CS2)c1 | 78% (active)
O=C(N/N=C/c1ccc(Cl)c(Cl)c1)c1ccc2nc[nH]c2c1 | 29.8%
Cc1ccc(NC(=O)CCC(=O)N/N=C/c2ccco2)c(C)c1 | -4.9%
Cc1cccc(N=C2NN=C(c3c[nH]c4ccccc34)CS2)c1 | -2%
COc1ccc(-n2nc(C(=O)NCC(=O)N3CCCCCC3)c3ccccc3c2=O)cc1Cl | 36%
O=C(CSc1nc(C2CC2)nc2ccccc12)Nc1cccc(O)c1 | 15.1%
O=C(c1ccc(CS(=O)(=O)c2ccccc2)o1)N1CCN(c2ccccc2)CC1 | 2.1%
Cc1nonc1NC(=O)c1oc2ccccc2c1C | 24%
Cc1ccc(NC(=S)Nc2ccc(F)cc2)cc1 | 19.2%
COc1ccc(OC)c(C(C)NC(=S)Nc2ccc(S(=O)(=O)Nc3ncccn3)cc2)c1 (configuration not stated) | 62.4% (active)
CCCCCCC(=O)Nc1nc(C)c(-c2csc(Nc3cc(Cl)ccc3OC)n2)s1 | 96.2% (active)

SMILES | inhibition
COc1cc(C(=O)NCc2nnc(SCC(=O)c3ccc(Cl)cc3)o2)cc(OC)c1OC | 43.5%
CS(=O)(=O)c1sc2nc(-c3ccccc3)cc(-c3ccccc3)c2c1N | 94.5% (active)
CCOc1ccc(CN2CCC(n3nccc3NC(=O)C3CC3)CC2)cc1CO | 12.7%
N#Cc1ccccc1-n1c(N)c(C(=O)N2CCCC2)sc1=S | -13.6%
Cc1cc(C)c(SCCc2ccncc2)c(C)c1 | 24.1%
COc1ccc(OCc2nnc3n2N=C(c2ccccc2)C(CC(=O)O)S3)cc1 (configuration not stated) | -69.6%
CCOc1ccc(NC(=O)CCCCCN2C(=O)[C@@H]3Cc4ccccc4CN3C2=O)cc1 | 6.8%
Cc1ccc(S(=O)(=O)N2CCN=C2SCc2c(F)cccc2Cl)cc1 | 22.6%
COc1cccc(CNC(=O)Cn2c(=O)oc3cc(S(=O)(=O)N4CCCCC4)ccc32)c1 | 22.6%
Cc1cc(NC(=O)CSc2nc3c(cc2C#N)CCCCC3)no1 | 56%
CN1CCN(/N=C/c2ccc(-c3ccc([N+](=O)[O-])cc3)o2)CC1 | 17.9%
Cc1cc(C)c(C#N)c(N2CCC(C(N)=O)CC2)n1 | -42.6%
CSc1ccc(S(=O)(=O)N2CCC(C(=O)NCCc3ccccc3)CC2)cc1 | 13.8%
Cc1cc(-c2ccc(C)c(S(=O)(=O)Nc3ccc(S(N)(=O)=O)cc3)c2)on1 | 44.5%
Cc1nnc(SCC(=O)N2CCN(c3ccccc3)CC2)n1-c1ccccc1 | 68.4% (active)
O=C1/C(=C/c2ccc(F)cc2)SC(=S)N1CCCC(=O)N1CCCCC1CCO (configuration not stated) | 38.5%
Cc1n[nH]c(=S)n1/N=C/c1ccc(Br)o1 | 99.1% (active)
CN(C(=O)CCN1C(=O)/C(=C/c2ccccc2F)SC1=S)C1CCS(=O)(=O)C1 (configuration not stated) | 52.6%
C[N+]1(CCNC(=O)/C=N/O)CCCCC1 | 91.1% (active)
CC(C)[C@@H]1COC(c2cccc(C3=N[C@H](C(C)C)CO3)c2)=N1 | -1.7%
COc1cccc(NC(=O)CCNS(=O)(=O)c2ccc3c(c2)oc(=O)n3C)c1 | 59.6%
O=C(CSc1nc(Nc2ccccc2)nc(N2CCOCC2)n1)Nc1cc(Cl)ccc1O | 61% (active)
CCOc1ccc(C(=O)COC(=O)c2ccc(-n3cnnn3)cc2)cc1 | 13.7%
N#CC(C#N)=CN=c1ccn(Cc2ccc(Cl)cc2Cl)cc1 | 34%
Cc1nc2ccc(C(=O)N3CCN(c4ccccc4)CC3)cc2s1 | -38.4%

SMILES | inhibition
CCc1nc2cccnc2n1-c1ccc(C(=O)O)cc1 | 35.1%
COC(=O)c1cccc(N2C(=O)C3C4C=CC(CC4)C3C2=O)c1 (configuration not stated) | 37.1%
CC(C)CC(CCc1ccccc1)OS(N)(=O)=O (configuration not stated) | 4%
CN(c1ccccc1)S(=O)(=O)c1ccc2[nH]c(=O)[nH]c2c1 | 2.8%
N#Cc1ccc(S(=O)(=O)NCC(=O)OCC(=O)NCCc2ccccc2)cc1 | 28.7%
O=C(Nc1ccc(C2CC2(Cl)Cl)cc1)c1cccc([N+](=O)[O-])c1 (configuration not stated) | -31.5%
O=C(Cn1ncc2c3ccccc3n(Cc3ccccc3)c2c1=O)NCCCN1CCOCC1 | 57.9%
O=C(CSc1nnc(-c2ccco2)n1CC1CCCO1)c1ccccc1 (configuration not stated) | 69.4% (active)
CCC(NC(=O)c1cc(COc2ccc(F)c(F)c2)on1)c1ccncc1 (configuration not stated) | 21.8%
COc1ccc(Cc2nnc(SCC(=O)c3cccc([N+](=O)[O-])c3)n2C)cc1 | 76.3% (active)
Cc1ccc(OCC(=O)NCCCNC(=O)c2ccco2)cc1C | 16%
Cn1c(=O)oc2cc(S(=O)(=O)NCCC(=O)NCc3ccccc3Cl)ccc21 | 75.4% (active)
CCOc1cc(N2CCOCC2)c(OCC)cc1NC(=O)COc1cccc2cccnc12 | 23.3%
CC(C)C(=O)NCc1cc(-c2ccc(Cl)cc2)no1 | 32.2%
COCCOC(=O)c1sc(=S)n(CCOC)c1N | 76.4% (active)
COC(=O)c1ccc(CN2CCCC(C(=O)Nc3cccc(-n4cnnn4)c3)C2)cc1 (configuration not stated) | 22.6%
O=C(CSc1cccc2cccnc12)N/N=C/c1cccnc1 | -11.2%
CCc1ccc(NC(=O)CSc2nnc(-c3cnccn3)n2Cc2ccco2)cc1 | 1.3%
O=C(O)c1[nH]c2ccccc2c1C(c1cccc(O)c1)c1c(C(=O)O)[nH]c2ccccc12 | 14.1%
COc1ccc(CCNC(=O)COC(=O)c2ccc[nH]c2=O)cc1 | 0.3%
COc1cccc(CNC(=O)c2cccnc2Sc2ccc(Cl)cc2)c1 | 23.3%
CC(C)c1ccc(S(=O)(=O)N2CCN(C(=O)c3ccc(N4CCCC4)c([N+](=O)[O-])c3)CC2)cc1 | 14.7%
